Results filed as inconclusive are left out. Activity calls are given as the source filed them. Unless noted, calls follow the shape of the dose curve; as a rule, active = well fitted curve in the direction sought with a large enough effect; inconclusive = small, poorly fitted or top-dose-only effect, or another doubt; inactive = no such curve, though single readings can be large; an effect the other way counts as inactive or inconclusive.
Assays:
[1] = target: Lysosomal acid glucosylceramidase (Homo sapiens) (UniProt P04062); assay: Glucocerebrosidase-p2 (AID 348; in the data active = potency below about 10 µM; also: potency is read from the fitted curve at half-maximal effect); conditions: purified GBA, blue fluorogenic substrate, 40 min
Outline: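 Normal human glucocerebrosidase (0.2 nM) with blue fluorogenic substrate (80 uM final) in citrate/phosphate pH 5.9 with 10mM sodium taurocholate, 0.01% tween-20; 40 min RT, NaOH/glycine stop; fluorescence Ex 365/Em 440; AC50 from a titration from 0.6 nM upwards.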

[2] = NFAT Signaling Pathway (AID 444; active = well fitted curve in either direction with a large enough effect, not every such curve was filed as active;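 also: carbachol stimulus at about its EC50 of 1 µM final; % is scaled to controls: 0 for no effect and ±100 for the full control effect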); conditions: Jurkat NFAT-bla M1, carbachol, beta-lactamase ratio, 5 h; at 7.69 µM (top of the series) unless noted
Outline: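 Read-out: CCF4 FRET ratio (460 nm/530 nm) after 1 h RT dye loading, used for %activity and AC50 from titration series. Cells: Jurkat NFAT-β-lactamase/M1 line, treated with compound plus 1 uM carbachol for 5 h, 37 °C.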

[3] = Stat Signaling Pathway (AID 446; active = well fitted curve in either direction with a large enough effect, not every such curve was filed as active;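 also: ME-180 cervical cancer cells given 40 pM IL-6 alongside compound; SIE-controlled beta-lactamase reporter measured as 460/530 nm FRET emission ratio; % is scaled to controls: 0 for no effect and ±100 for the full control effect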); conditions: ME-180 SIE beta-lactamase reporter, IL-6 stimulated, 5 h; at 7.69 µM (top of the series) unless noted
Outline: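 Emission at 460 and 530 nm (excitation 405 nm) reports SIE-controlled beta-lactamase in ME-180 cells. Cells received compound with 40 pM IL-6 for 5 hrs at 37 C; data scaled between 300 pM IL-6 and 125 nM JAK-inhibitor controls.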

[4] = target: Glucocorticoid receptor (Homo sapiens) (UniProt P04150); assay: GR-GFP Redistribution (AID 450;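 active = compounds whose dose series gives a full or clear partial fitted curve of increased nuclear translocation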; also: potency is read from the fitted curve at half-maximal effect); conditions: U2OS GR-GFP nuclear translocation, laser cytometry, 2 h
[5] = target: Glucocorticoid receptor (Homo sapiens) (UniProt P04150); assay: GR-EFC Redistribution (AID 451; calls by dose curve; also: potency is read from the fitted curve at half-maximal effect); conditions: CHO-K1 GR-EFC translocation, beta-gal luminescence, 2 h
Outline: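 Translocation of GR-ED fusion to nuclear EA restores b-gal, read by luminescence after 1 h room-temperature detection. Engineered CHO-K1 biosensor cells, 1,000/well, exposed 2 h at 37 C to titrations up to 46 uM final.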

[6] = target: Mitogen-activated protein kinase 10 (Mus musculus) (UniProt Q61831); assay: JNK3 AlphaScreen Assay (AID 530; active = well fitted curve in either direction with a large enough effect, not every such curve was filed as active;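 also: kinase came from lysate of stimulated human HepG2 cells; signal reports phosphorylation of biotinylated GST-cJun 1-79 at Ser73 with 10 µM ATP; % is scaled to controls: 0 for no effect and ±100 for the full control effect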); conditions: JNK3 lysate, c-Jun phosphorylation; series mostly up to 11.4 µM
Outline: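 qHTS titrations with 15 min compound pre-incubation before adding ATP (10 uM final). Read-out: AlphaScreen of Ser73-phosphorylated biotin-GST-cJun using HepG2 lysate JNK3 activated by IL-1β and TNFα.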

[7] = target: 3',5'-cyclic-AMP phosphodiesterase 4B (Homo sapiens) (UniProt Q07343); assay: qHTS Assay for Inhibitors of PDE-IV (AID 607; active = well fitted activation curve with a large enough effect in the main read-out, with a control signal flat, not every such curve was filed as active; also: % of control where 0% means no effect); conditions: HEK293 ACTOne CNG channel cells, membrane potential fluorescence; series mostly up to 22.9 µM
Outline: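 The readout is membrane depolarisation from a cAMP-sensing CNG channel, detected with a potential dye at ex 535/em 590. Cells were HEK293-derived (endogenous PDE-IV) at 1000 cells/well, titrated up to 22.9 uM final.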

[8] = target: Cytochrome P450 1A2 (Homo sapiens) (UniProt P05177); assay: p450-cyp1a2 (AID 410; calls by dose curve; also: potency is read from the fitted curve at half-maximal effect;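 as to activity change, negative = inhibition: -100% = full effect of reference inhibitor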); conditions: recombinant CYP1A2, luciferin-ME demethylation, luminescence; series mostly up to 11.4 µM
Outline: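 O-Demethylation of luciferin 6' methyl ether by human CYP1A2 is monitored as luciferase luminescence. Substrate sits at Km (100uM); enzyme is 20nM. Values are scaled to 57 uM furafylline as maximal inhibition.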

[9] = target: Cytochrome P450 2C9 (Homo sapiens) (UniProt P11712); assay: qHTS Assay for Inhibitors and Substrates of Cytochrome P450 2C9 (AID 883); conditions: recombinant CYP2C9, luciferin-H luminescence, 60 min; series mostly up to 11.4 µM; also: potency is read from the fitted curve at half-maximal effect; nearly all actives have a fitted effect of over 60% in size
Outline: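 Luminescent read-out of deoxyluciferin hydroxylation, normalized to 57uM sulphaphenazole (AC100). Reaction: 10nM enzyme, 100uM Luciferin-H (equal to KM), 25mM KPO4, 10 min compound preincubation, then 60 min with NADPH regeneration, both at 37C.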

[10] = qHTS Assay for Identification of Small Molecule Agonists for Hypoxia Response Element Signaling Pathway (AID 914; active = well fitted activation curve with a large enough effect in the signal ratio, with a control signal flat, not every such curve was filed as active; the % refers to the signal ratio; also: potency is read from the fitted curve at half-maximal effect); conditions: ME-180 (cervical carcinoma) HRE-bla reporter, beta-lactamase ratio, CoCl2, 17 h; activation: active compounds read high
Outline: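 Positive modulation of EC50 CoCl2-induced hypoxia response element signaling is measured in ME-180 cells with a beta-lactamase reporter. Compounds are titrated, incubation runs 17 hours, and %Activity derives from the blue/green ratio.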

[11] = target: Cytochrome P450 3A4 (Homo sapiens) (UniProt P08684); assay: qHTS Assay for Activators of Cytochrome P450 3A4 (AID 885); conditions: recombinant CYP3A4, Luciferin-PPXE luminescence, 60 min; series mostly up to 11.4 µM; also: nearly all actives have a fitted effect of over 65% in size
Outline: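 Activators are scored by enhanced luminescence from CYP3A4 conversion of luciferin-PPXE (25uM, equal to KM) to luciferin, after 60 min at RT with an NADPH-regenerating system.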

[12] = target: Cytochrome P450 2D6 (Homo sapiens) (UniProt P10635); assay: qHTS Assay for Inhibitors and Substrates of Cytochrome P450 2D6 (AID 891); conditions: recombinant CYP2D6, luciferin-ME EGE luminescence; series mostly up to 11.4 µM; also: potency is read from the fitted curve at half-maximal effect; nearly all actives have a fitted effect of over 60% in size
Outline: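 Luminescent read-out of luciferin formed by 5 nM human CYP2D6 demethylating 30 uM Luciferin-ME EGE (Km level) over 60 min at room temperature after NADPH regeneration addition. Data normalized to full inhibition by 1.43 uM quinidine.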

[13] = target: Cytochrome P450 2C19 (Homo sapiens) (UniProt P33261); assay: qHTS Assay for Inhibitors and Substrates of Cytochrome P450 2C19 (AID 899); conditions: recombinant CYP2C19, luciferin-H EGE luminescence; series mostly up to 11.4 µM; also: nearly all actives have a fitted effect of over 60% in size; also: potency is read from the fitted curve at half-maximal effect
Outline: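 Luminescence readout of luciferin formed from 10uM Luciferin-H EGE (KM level) by 5 nM CYP2C19 in 50mM KPO4. 60 min NADPH-driven reaction at 37C after 10 min compound preincubation; data scaled to 57uM ketoconazole inhibition.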

[14] = target: Guanine nucleotide-binding protein G(i) subunit alpha-1 (Homo sapiens) (UniProt P63096); assay: qHTS Assay for Inhibitors of RGS12 GoLoco Motif Activity (Green Fluorophore) (AID 879); conditions: Galphai1/FITC-RGS12 GoLoco peptide, fluorescence polarization; series mostly up to 57.1 µM;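 also: 0% = labeled peptide with Gαi1 and full inhibition = labeled peptide alone without protein; negative values mean loss of peptide binding seen as reduced polarization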
Outline: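 A drop in FITC polarization marked displacement of the FITC-tagged RGS12 GoLoco peptide (10 nM) from Gαi1 (50 nM). Compounds were incubated 10 min at room temperature in Tris pH 7.5 buffer containing 150 mM NaCl, 0.1 mM GDP and 0.05% NP40; unlabeled peptide titration served as control.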

[15] = qHTS Assay for Identification of Small Molecule Agonists for Thrombopoietin (TPO) Signaling Pathway (AID 917); conditions: TPO signaling pathway reporter cells, agonist qHTS, stimulated with TPO at its EC50; series mostly up to 38.5 µM; also: % is scaled to controls: 0 for no effect and ±100 for the full control effect
Outline: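 First, Ba/F3 cells with human TPO receptor were held overnight without IL-3. Next, compounds and TPO (26 pM final) were added. After 24 hrs at 37 C, luciferase detection reagent was added and luminescence measured following 10 min at room temperature.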

[16] = target: Pyruvate kinase (Leishmania mexicana) (UniProt Q27686); assay: qHTS Validation Assay for Inhibitors of Leishmania Mexicana Pyruvate Kinase (AID 945);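 also: 0% = DMSO only neutral control wells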; conditions: purified L. mexicana pyruvate kinase, enzyme activity, E451W mutant enzyme; series mostly up to 57.5 µM
Outline: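 qHTS eight-point titrations against 0.2 nM LmPYK (E451W) in imidazole buffer pH 7.2 with 0.5 mM PEP, 0.1 mM ADP; 1 h, room temperature. Readout: PKLight luminescence, normalized to neutral DMSO wells.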

[17] = target: Pyruvate kinase PKM (Homo sapiens) (UniProt P14618); assay: qHTS Assay for Activators of Human Muscle Pyruvate Kinase (AID 954; active = well fitted curve in the direction sought with a large enough effect, not every such curve was filed as active;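 also: 0% = uninhibited enzyme and -100% = no enzyme or full thiadiazolimine inhibition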); conditions: purified human muscle pyruvate kinase, luciferase-coupled luminescence, 1 h; series mostly up to 57.5 µM
Outline: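 PKM2, human, >95% pure, 0.1 nM; PEP 0.5 mM (Km), ADP 0.1 mM; 50 mM imidazole pH 7.2, 50 mM KCl, 0.01% Tween 20, 0.05% BSA; 1 h RT; luciferase luminescence readout.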

[18] = target: Alpha-galactosidase A (Homo sapiens) (UniProt P06280); assay: Counterscreen for Glucocerebrosidase Inhibitors: qHTS Assay for Human alpha-Galactosidase at pH 4.5 (AID 992); conditions: purified enzyme, fluorogenic substrate; series mostly up to 76.9 µM; also: 0% is about no effect
Outline: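 Fluorogenic 4-MU alpha-D-galactoside (80 uM) hydrolysis, 2 nM enzyme, pH 4.5 citrate buffer + 0.005% Tween-20; 20 min RT; NaOH/glycine pH 10 stop; Ex365/Em440. Compounds titrated 0.7 nM–77 uM; Hill-equation AC50.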

[19] = target: alpha-glucosidase (Oryza sativa, rice) (UniProt Q653V4); assay: Counterscreen for Glucocerebrosidase Inhibitors: qHTS Assay for Rice alpha-Glucosidase at pH 5.0 (AID 997); conditions: rice alpha-glucosidase enzyme activity; series mostly up to 76.9 µM;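 also: 0% = full activity with enzyme and -100% = basal without enzyme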
Outline: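 Endpoint fluorogenic assay at pH 5.0: compounds (0.7 nM to 77 uM) titrated against 4 nM rice enzyme and 400 uM 4-MU-alpha-glucoside for 20 min at room temperature; NaOH/glycine stop, read ex 365/em 440 nm, Hill-fitted AC50.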

Chain of Cytochrome P450 2C19 (Homo sapiens) (P33261 whole entry, looked up): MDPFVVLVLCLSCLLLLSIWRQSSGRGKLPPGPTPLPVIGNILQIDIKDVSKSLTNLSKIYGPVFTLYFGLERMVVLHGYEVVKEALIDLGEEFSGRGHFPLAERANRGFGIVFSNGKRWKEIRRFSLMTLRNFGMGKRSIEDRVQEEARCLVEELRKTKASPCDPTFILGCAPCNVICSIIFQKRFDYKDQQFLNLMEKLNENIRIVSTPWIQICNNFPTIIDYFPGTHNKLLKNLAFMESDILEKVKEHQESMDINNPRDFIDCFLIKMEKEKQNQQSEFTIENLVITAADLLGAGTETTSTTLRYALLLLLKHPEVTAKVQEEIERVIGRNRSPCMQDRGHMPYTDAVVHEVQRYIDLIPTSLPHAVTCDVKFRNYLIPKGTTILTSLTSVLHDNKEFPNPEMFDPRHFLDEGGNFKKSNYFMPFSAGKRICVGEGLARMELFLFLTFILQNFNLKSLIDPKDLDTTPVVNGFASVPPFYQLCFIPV
Chain of Lysosomal acid glucosylceramidase (Homo sapiens) (P04062 whole entry, looked up): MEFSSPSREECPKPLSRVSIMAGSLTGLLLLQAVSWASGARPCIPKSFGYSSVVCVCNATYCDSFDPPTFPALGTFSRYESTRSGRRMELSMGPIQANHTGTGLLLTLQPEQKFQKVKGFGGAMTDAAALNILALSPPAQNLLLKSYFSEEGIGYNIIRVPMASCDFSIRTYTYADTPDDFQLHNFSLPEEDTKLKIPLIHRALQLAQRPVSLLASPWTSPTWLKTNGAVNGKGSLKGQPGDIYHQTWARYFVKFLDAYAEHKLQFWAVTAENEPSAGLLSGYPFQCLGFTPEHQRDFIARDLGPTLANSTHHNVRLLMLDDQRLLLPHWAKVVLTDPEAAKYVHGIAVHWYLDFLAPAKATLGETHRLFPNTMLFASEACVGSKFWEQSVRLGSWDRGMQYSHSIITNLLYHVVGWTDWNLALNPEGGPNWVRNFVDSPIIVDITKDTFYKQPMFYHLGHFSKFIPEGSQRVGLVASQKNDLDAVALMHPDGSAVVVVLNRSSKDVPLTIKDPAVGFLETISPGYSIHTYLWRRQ
Chain of Cytochrome P450 3A4 (Homo sapiens) (P08684 whole entry, looked up): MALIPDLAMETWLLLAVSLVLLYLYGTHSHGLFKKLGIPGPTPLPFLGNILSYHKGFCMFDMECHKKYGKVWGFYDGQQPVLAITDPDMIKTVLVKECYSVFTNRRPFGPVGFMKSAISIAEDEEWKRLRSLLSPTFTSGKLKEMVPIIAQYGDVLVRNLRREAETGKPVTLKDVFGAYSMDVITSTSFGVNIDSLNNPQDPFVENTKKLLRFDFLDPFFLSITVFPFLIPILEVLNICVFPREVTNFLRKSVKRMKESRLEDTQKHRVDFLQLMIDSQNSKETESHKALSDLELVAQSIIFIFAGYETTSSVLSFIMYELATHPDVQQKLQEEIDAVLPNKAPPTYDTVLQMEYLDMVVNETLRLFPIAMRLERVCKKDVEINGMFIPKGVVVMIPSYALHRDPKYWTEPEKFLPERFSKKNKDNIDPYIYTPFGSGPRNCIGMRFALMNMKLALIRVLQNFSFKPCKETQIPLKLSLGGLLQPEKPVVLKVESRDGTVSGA
Chain of Cytochrome P450 1A2 (Homo sapiens) (P05177 whole entry, looked up): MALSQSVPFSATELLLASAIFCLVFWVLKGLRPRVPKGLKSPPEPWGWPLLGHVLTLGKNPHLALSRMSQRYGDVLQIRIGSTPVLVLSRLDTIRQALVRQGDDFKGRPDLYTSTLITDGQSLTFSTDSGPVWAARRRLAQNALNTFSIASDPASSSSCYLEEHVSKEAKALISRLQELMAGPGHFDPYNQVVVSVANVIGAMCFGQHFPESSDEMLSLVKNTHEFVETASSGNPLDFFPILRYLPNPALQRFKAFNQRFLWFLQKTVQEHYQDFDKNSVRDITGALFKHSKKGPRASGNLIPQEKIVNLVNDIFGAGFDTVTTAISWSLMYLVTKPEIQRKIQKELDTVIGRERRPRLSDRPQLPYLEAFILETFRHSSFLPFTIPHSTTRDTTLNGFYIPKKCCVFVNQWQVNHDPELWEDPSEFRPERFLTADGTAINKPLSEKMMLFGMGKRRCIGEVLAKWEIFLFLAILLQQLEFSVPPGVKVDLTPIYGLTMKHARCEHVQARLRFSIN
Chain of Glucocorticoid receptor (Homo sapiens) (P04150 whole entry, looked up, the tested form may be a part): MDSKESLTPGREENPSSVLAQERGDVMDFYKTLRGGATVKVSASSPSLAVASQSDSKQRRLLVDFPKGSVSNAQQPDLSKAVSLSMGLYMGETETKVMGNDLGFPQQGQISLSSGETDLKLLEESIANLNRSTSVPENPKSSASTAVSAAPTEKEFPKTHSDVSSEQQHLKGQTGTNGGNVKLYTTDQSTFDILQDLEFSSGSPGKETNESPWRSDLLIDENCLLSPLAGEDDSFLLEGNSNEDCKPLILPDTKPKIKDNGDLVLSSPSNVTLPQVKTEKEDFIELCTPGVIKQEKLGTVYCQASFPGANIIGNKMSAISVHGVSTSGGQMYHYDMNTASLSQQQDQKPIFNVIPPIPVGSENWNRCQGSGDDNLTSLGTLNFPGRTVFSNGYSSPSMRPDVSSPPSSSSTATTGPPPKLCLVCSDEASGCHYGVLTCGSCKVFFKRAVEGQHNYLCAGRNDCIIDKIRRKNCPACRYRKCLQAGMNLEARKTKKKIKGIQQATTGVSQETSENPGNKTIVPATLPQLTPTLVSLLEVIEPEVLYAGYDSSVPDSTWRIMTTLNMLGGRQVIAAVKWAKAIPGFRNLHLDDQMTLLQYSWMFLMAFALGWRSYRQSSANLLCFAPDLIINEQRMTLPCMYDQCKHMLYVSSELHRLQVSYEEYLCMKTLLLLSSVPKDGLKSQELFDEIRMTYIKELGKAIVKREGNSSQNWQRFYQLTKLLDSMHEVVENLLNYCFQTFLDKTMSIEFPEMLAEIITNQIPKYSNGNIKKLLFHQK
Chain of 3',5'-cyclic-AMP phosphodiesterase 4B (Homo sapiens) (Q07343 whole entry, looked up): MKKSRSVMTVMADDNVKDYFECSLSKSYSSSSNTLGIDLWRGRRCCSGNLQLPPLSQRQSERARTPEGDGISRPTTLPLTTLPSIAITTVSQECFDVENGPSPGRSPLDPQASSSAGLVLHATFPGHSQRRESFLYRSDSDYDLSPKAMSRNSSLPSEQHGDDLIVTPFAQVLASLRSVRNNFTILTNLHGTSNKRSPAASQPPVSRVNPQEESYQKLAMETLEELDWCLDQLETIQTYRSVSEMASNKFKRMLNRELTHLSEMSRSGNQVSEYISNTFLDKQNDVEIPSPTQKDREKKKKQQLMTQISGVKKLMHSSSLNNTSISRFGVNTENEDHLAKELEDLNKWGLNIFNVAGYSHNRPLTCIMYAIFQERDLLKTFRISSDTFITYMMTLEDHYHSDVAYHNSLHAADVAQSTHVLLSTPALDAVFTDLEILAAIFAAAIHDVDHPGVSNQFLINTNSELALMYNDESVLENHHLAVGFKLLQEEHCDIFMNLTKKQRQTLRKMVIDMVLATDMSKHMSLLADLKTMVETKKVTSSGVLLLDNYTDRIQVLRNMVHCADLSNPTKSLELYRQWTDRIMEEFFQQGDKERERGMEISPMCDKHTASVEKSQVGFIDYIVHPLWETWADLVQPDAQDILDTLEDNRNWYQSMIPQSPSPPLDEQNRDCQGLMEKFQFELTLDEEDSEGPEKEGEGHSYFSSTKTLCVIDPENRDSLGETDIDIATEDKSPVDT
Chain of Cytochrome P450 2C9 (Homo sapiens) (P11712 whole entry, looked up): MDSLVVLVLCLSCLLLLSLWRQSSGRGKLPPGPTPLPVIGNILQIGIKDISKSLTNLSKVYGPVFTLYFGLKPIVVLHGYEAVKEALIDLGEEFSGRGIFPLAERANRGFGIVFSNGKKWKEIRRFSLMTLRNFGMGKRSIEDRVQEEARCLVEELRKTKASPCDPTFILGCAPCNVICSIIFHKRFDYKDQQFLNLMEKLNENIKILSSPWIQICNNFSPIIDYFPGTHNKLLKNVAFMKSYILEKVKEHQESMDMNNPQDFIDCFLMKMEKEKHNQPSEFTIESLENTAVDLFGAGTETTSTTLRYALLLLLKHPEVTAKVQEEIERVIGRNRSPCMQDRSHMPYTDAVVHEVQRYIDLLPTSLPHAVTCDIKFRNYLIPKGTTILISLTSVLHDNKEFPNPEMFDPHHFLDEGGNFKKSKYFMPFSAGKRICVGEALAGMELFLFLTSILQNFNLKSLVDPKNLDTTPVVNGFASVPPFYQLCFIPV
Chain of Alpha-galactosidase A (Homo sapiens) (P06280 whole entry, looked up): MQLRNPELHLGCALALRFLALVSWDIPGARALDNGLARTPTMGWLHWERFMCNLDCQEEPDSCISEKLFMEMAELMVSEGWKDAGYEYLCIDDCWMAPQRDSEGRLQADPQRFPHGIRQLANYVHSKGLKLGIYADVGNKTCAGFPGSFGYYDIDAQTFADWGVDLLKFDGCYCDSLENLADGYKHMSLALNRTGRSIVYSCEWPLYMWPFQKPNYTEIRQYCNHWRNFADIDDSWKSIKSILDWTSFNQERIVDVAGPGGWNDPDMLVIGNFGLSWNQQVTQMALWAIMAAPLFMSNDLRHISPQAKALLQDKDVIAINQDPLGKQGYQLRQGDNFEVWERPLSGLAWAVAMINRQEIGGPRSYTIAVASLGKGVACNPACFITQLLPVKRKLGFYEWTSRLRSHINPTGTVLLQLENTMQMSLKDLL
Chain of Guanine nucleotide-binding protein G(i) subunit alpha-1 (Homo sapiens) (P63096 whole entry, looked up): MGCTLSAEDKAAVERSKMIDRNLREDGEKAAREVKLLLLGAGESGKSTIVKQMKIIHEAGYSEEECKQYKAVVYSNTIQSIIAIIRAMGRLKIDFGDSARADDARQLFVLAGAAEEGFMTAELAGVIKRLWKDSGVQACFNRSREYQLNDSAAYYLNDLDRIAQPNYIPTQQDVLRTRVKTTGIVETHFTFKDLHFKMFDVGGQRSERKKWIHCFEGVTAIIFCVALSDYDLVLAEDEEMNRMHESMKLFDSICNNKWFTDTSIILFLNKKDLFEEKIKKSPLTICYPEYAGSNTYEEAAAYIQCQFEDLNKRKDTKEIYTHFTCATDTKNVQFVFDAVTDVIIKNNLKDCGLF

CC(=O)Nc1c(C)cc(OCC(=O)O)cc1C
inactive: Potency [1] > 11.4 µM | activity change, negative = inhibition [2] 19.3% | activity, negative = inhibition [3] 12.5% | Potency [4] > 46 µM | Potency [5] > 9.22 µM | Potency [6] | Potency [7]

O=c1c(-c2cccs2)nc2cnc(Oc3ccccc3)nc2n1C1CC1
active: Potency [8] 2.51 µM | Potency [9] 3.16 µM | Potency [10] 3.16 µM
inactive: Potency [1] > 11.4 µM | Potency [4] > 9.22 µM | Potency [5] > 46 µM | Potency [7]

CN(Cc1ccccc1)Cn1ccnc1
inactive: Potency [1] > 11.4 µM | activity change, negative = inhibition [2] -1.18% | activity, negative = inhibition [3] 10.2% | Potency [4] > 46 µM | Potency [5] > 9.22 µM | Potency [6] | Potency [7] | Potency [11]
active: Potency [9] 2.51 µM | Potency [12] 0.794 µM | Potency [13] 2 µM

CC[C@H]1C(=O)OC[C@H]1Cc1cncn1C
inactive: Potency [1] > 11.4 µM | Potency [8] | Potency [7] | outcome [14] | Potency [13] | outcome [15] | outcome [16] | outcome [17] | outcome [18] | Potency [19]

ClC(=Nc1cccc2ccccc12)N(c1ccccc1)c1ccccc1
active: Potency [9] 3.16 µM | Potency [13] 2.51 µM
inactive: Potency [1] > 11.4 µM | activity change, negative = inhibition [2] -2.09% | Potency [4] > 46 µM | Potency [5] > 9.22 µM | Potency [6] | Potency [7] | Potency [11]

OCCN[C@@H]1c2cc(Cl)ccc2-c2c(Cl)cc(Cl)cc21
inactive: Potency [1] > 11.4 µM | activity change, negative = inhibition [2] -8.6% | activity, negative = inhibition [3] 4.1% | Potency [4] > 46 µM | Potency [5] > 9.22 µM | Potency [6] | Potency [7]

O=C(O)CCc1nc(-c2ccccc2-n2cccc2)no1
inactive: Potency [1] > 11.4 µM | activity change, negative = inhibition [2] 8.59% | activity, negative = inhibition [3] -0.807% | Potency [4] > 46 µM | Potency [5] > 9.22 µM | Potency [6] | Potency [7] | Potency [11]

CN(C)C[C@@H](O)c1ccc(Cl)c2ccccc12
inactive: Potency [1] > 11.4 µM | activity change, negative = inhibition [2] -4.99% | activity, negative = inhibition [3] 18.4% | Potency [4] > 46 µM | Potency [5] > 9.22 µM | Potency [6] | Potency [7]

CN1CCN(c2ncc3nc(-c4ccccc4)c(=O)n(Cc4ccc(F)cc4)c3n2)CC1
active: Potency [10] 3.16 µM
inactive: Potency [1] > 11.4 µM | Potency [8] | Potency [4] > 9.22 µM | Potency [5] > 46 µM | Potency [6] | Potency [7]

Cc1[nH]c(N)nc(=S)c1CCCNc1ccccc1
inactive: Potency [1] > 11.4 µM | activity change, negative = inhibition [2] 3.26% | activity, negative = inhibition [3] 3.47% | Potency [4] > 46 µM | Potency [5] > 9.22 µM | Potency [6] | Potency [7]
active: Potency [13] 2 µM

Reference: PubChem BioAssay (NCATS)
